Test [1] deals with Cell division control protein 42 homolog (Homo sapiens) (UniProt P60953). Nature of the test: inhibition of fluorescent GTP binding to constitutively active Cdc42 – biochemical, multiplex bead flow cytometry, Bodipy-FL-GTP, dose response (AID 1333).
For test [2] the target is unchanged. Kind of test: inhibition of fluorescent GTP binding to wildtype Cdc42 – biochemical, multiplex bead flow cytometry, Bodipy-FL-GTP, dose response (AID 1334;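 active means fitted half-maximal concentration within the tested range, moderate curve steepness, significant signal drop, and little compound fluorescence or bead-linkage interference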). Particulars: bead-based flow cytometry, Bodipy-FL-GTP binding to GST-Cdc42; at 100 µM (top of the series) unless noted.
In test [3] the target is GTPase HRas (Homo sapiens) (UniProt P01112). Kind of test: Ras wt fluorescent GTP loading blockade – biochemical, wildtype, multiplex bead flow cytometry, dose response (AID 1335;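 active means fitted half-maximal concentration within 10 nM to 100 µM, steepness 0.5 to 2, significant signal drop, low assay interference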). Particulars: bead-based flow cytometry, Bodipy-GTP binding to GST-Ras; at 100 µM (top of the series) unless noted.
Chain of GTPase HRas (Homo sapiens) (P01112 whole entry, looked up): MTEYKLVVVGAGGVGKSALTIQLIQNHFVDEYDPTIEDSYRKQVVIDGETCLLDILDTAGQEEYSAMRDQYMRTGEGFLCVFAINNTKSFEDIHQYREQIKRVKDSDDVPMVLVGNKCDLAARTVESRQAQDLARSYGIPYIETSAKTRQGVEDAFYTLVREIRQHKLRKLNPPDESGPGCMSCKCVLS
Test [4] relates to Ras-related protein Rab-7a (dog), GTP binding. Kind of test: blockers of fluorescent GTP binding to Rab7 – biochemical, wildtype, multiplex bead flow cytometry, dose response (AID 1336; call rule not given here).
The target of test [5] is Ras-related C3 botulinum toxin substrate 1 (Homo sapiens) (UniProt P63000). Nature of the test: inhibition of wildtype Rac1 nucleotide loading – biochemical, multiplex bead flow cytometry, dose response (AID 1340;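 active means dose curve with midpoint inside tested range, moderate steepness, plateau gap beyond fit error, low compound glow and bead-link interference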). Particulars: GST-Rac1 beads, Bodipy-FL-GTP binding; at 100 µM (top of the series) unless noted.
In test [6] the target is GTPase HRas (Homo sapiens) (UniProt P01112). Nature of the test: blockade of GTP loading onto mutant Ras – biochemical, activated mutant, multiplex bead flow cytometry, dose response (AID 1341;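 active means dose-response curve with midpoint inside the tested range, moderate steepness, significant amplitude and little compound fluorescence or bead-attachment interference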;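 further: GST-tagged constitutively activated Ras mutant immobilized on beads and multiplexed with other GTPases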).
Test [7] addresses Regulator of G-protein signaling 16 (Homo sapiens) (UniProt O15492). Nature of the test: small molecules altering RGS protein interactions with GNAO1 – biochemical, multiplexed beads, flow cytometry, RGS4/7/8/16/19, primary screen (AID 1504).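 Further: fluorescently labeled Galpha-o bound to GDP with aluminium fluoride binding biotinylated RGS beads.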 Particulars: multiplexed bead flow cytometry, measured here: RGS16 interaction, at 10 µM.
The target in test [8] is Regulator of G-protein signaling 19 (Homo sapiens) (UniProt P49795). Described as above. The conditions noted are these: multiplexed bead flow cytometry, measured here: RGS19 interaction, at 10 µM.
The target in test [9] is Regulator of G-protein signaling 7 (Homo sapiens) (UniProt P49802). The test is described as above. Particulars: multiplexed bead flow cytometry, measured here: RGS7 interaction, at 10 µM.
The target in test [10] is Regulator of G-protein signaling 8 (Homo sapiens) (UniProt P57771). The test is described as above. The conditions noted are these: multiplexed bead flow cytometry, measured here: RGS8 interaction, at 10 µM.
Test [11] is described as follows: hit retest on RPL19A-GFP reporter strain – cell-based, S. cerevisiae, flow cytometry, cherry picks, mother/daughter gates, confirmation (AID 2270;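 active means GFP response below 50% of the DMSO control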). The conditions noted are these: 3 h, at 10 µM, stronger effect = lower value, 100 = same GFP as DMSO wells.
Test [12] in a line: yeast TOR pathway reporter LAP4-GFP change – cell-based, cherry picks, flow cytometry, mother/daughter gates, confirmation (AID 2271;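 active means GFP response above 150% of the DMSO control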;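 further: ratio of sample to DMSO plate mean so 100% equals DMSO level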). The conditions noted are these: S. cerevisiae LAP4-GFP strain, 3 h, at 10 µM, stronger effect = higher value, 100 means same as DMSO control.
A short description of test [13]: TOR pathway reporter MEP2-GFP, retest of hits – S. cerevisiae, flow cytometry GFP, cherry picks, confirmation (AID 2272;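 active means GFP response above 150% of the DMSO control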;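 further: ratio of well signal to plate DMSO mean so 100% equals DMSO level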). Particulars: S. cerevisiae MEP2-GFP strain, 3 h, at 10 µM, stronger effect = higher value.
The nature of test [14]: yeast AGP1-GFP fluorescence change, single-dose – cell-based, flow cytometry, S. cerevisiae, cherry picks, confirmation (AID 2273;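 active means GFP response above 150% of the DMSO level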;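 further: median GFP channel fluorescence over the whole cell population gate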). The conditions noted are these: S. cerevisiae AGP1-GFP strain, 3 h, at 10 µM.
Test [15] can be described thus: TOR pathway CIT2 reporter hit retest – S. cerevisiae, GFP fusion, cherry picks, mother/daughter gates, confirmation (AID 2274;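 active means GFP response above 150% of the DMSO level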). Particulars: S. cerevisiae CIT2-GFP strain, flow cytometry, 3 h, at 10 µM, stronger effect = higher value.
Test [16] can be described thus: green-channel fluorescence artefact in S. cerevisiae – s288c strain, artefact control for yeast TOR pathway GFP screen, dose response (AID 2757;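 active means fluorescence span over the dose series, or activity score, above about 33, limit read from the data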;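 further: thousands of bead-calibrated equivalent soluble fluorophore molecules from median cell fluorescence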). The conditions noted are these: 520 nm autofluorescence, flow cytometry, 3 h, at 33 µM, stronger effect = higher value, zero means same as solvent-only cells.
The nature of test [17]: reduced mouse 2C T cell binding to pMHC/ICAM-1 vesicles – MLPCN validation set, flow cytometry, LFA-1/ICAM-1 modulator project, pilot screen (AID 2523;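 active means response below a set limit, under 55% cells CD8-positive and vesicle-bound, and CD8 cells' 90th-percentile brightness under 279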;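 on vesicle binding response: mean PE anti-B7-1 fluorescence of CD8+ cells relative to row control; 100% = QL9-loaded vesicles with DMSO vehicle in the same plate row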). The conditions noted are these: 2C mouse CD8+ T cells, at 7 µM, stronger effect = lower value; double positive events: measured here: CD8+/vesicle+ event percentage.
A short description of test [18]: calorie-restriction mimetic ROS inhibitors, yeast – validation compound set, pilot screen (AID 2706;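 active means superoxide response below 65% of plate, a cut near 3 SD across the whole screen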;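 further: yeast exposed to compound for one week at 30 degrees C before staining; 100% = mean of all compound wells on the same plate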). Particulars: S. cerevisiae aging, superoxide DHE fluorescence; at 10 µM; stronger effect = lower value.
In test [19] the target is Beta-adrenergic receptor kinase 1 (Homo sapiens) (UniProt P25098). Nature of the test: GRK2 binders displacing RNA aptamer, biochemical, validation, human GRK2, bead flow cytometry (AID 488806;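 active means aptamer binding inhibition above 30%, about 3 SD of noise from non-fluorescent compounds; inactive means inhibition at or below 30%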). The conditions noted are these: bead-bound GRK2, FAM-aptamer displacement, at 10 µM, stronger effect = higher value.
Chain of Beta-adrenergic receptor kinase 1 (Homo sapiens) (P25098 whole entry, looked up): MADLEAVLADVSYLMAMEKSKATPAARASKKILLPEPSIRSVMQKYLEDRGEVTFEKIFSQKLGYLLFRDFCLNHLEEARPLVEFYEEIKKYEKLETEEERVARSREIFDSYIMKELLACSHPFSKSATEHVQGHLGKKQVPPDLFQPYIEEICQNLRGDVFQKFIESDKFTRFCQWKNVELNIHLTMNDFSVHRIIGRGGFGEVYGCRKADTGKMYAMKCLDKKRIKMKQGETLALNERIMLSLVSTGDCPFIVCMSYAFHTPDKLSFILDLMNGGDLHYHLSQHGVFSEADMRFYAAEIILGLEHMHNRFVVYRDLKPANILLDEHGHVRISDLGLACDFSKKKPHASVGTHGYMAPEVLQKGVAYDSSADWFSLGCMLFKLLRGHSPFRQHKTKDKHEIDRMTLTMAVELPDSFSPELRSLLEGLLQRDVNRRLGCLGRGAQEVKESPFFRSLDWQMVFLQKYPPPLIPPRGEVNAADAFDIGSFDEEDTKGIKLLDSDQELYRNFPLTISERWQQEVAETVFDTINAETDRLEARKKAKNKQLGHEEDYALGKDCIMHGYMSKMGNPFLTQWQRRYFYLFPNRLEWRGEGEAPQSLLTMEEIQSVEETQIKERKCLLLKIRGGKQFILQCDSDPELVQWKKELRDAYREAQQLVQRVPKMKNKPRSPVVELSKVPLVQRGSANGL
Test [20] has as its target Beta-2 adrenergic receptor (Homo sapiens) (UniProt P07550). Nature of the test: agonist-induced loss of surface beta2AR – cell-based, FAP fluorogen, flow cytometry, validation set, pilot screen (AID 504459;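 active means percent response above 42, roughly 3 SD of non-fluorescent test compounds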;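 further: agonist-driven loss of surface beta2AR via internalization measured by FAP dye flow cytometry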). Particulars: Am2.2-beta2AR cells, at 10 µM, stronger effect = higher value.
Test [21] concerns the target AP-2 complex subunit beta (Homo sapiens) (UniProt P63010). Kind of test: beta-arrestin/AP2 interaction blockers – biochemical, validation set, GST-AP2 beads, flow cytometry, pilot screen (AID 504541;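 active means inhibition above 54%, about 3 SD of non-fluorescent compounds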;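 further: AP2 carries R879A mutation and is captured from E. coli lysate; bead-bound FITC arrestin peptide fluorescence measuring arrestin peptide binding to AP2; 0% = DMSO wells and 100% = excess unlabeled arrestin peptide control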). Particulars: FITC arrestin peptide, at 10 µM, stronger effect = higher value, AP2 beta2 appendage fragment, R879A mutant.
A short description of test [22]: cytosolic pH regulators acting via V-ATPase – S. cerevisiae, pHLuorin, HTS validation (AID 504600; in the data active means response above about 15%;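 further: plate controls were DMSO for no effect and reference compound for full effect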). Particulars: V-ATPase proton transport, at 10 µM, stronger effect = higher value.
Test [23] concerns anti-desmoglein-3 scFv antibody binding to human DSG3. Kind of test: blockers of pathogenic pemphigus antibody–desmoglein-3 binding – biochemical, validation compound set, bead-based, flow cytometry, pilot screen (AID 588368;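 active means binding below the plate cutoff, the plate median minus 3 SD, with a reading above zero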;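 further: signal is the median channel fluorescence of bead-bound GFP antibody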). Particulars: Protein G beads, DSG3-Fc, scFv-GFP binding, at 10 µM, stronger effect = lower value.
Test [24] can be described thus: Nile Red efflux blockade in pump-expressing yeast – validation compound set, multiplex, phenotypic, pilot screen (AID 588506;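 active means efflux inhibition above 0.42, the validation set average plus 4 SD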;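 further: Nile Red retained in cells so higher fluorescence means more efflux inhibition; 0 = negative control wells and 1 = enniatin B 25 µM full block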). The conditions noted are these: S. cerevisiae pump-expressing triplex, Nile Red efflux flow cytometry; at 10 µM; stronger effect = higher value; the pumps come from Candida albicans.
The target in test [25] is ATP-binding cassette sub-family B member 6 (Homo sapiens) (UniProt Q9NP58). Kind of test: blockers of ABCB6-driven porphyrin uptake – K562-ABCB6 cells, flow cytometry, validation set, pilot screen (AID 588550;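 active means inhibition above the screen-wide mean plus 3 SD, about 51%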;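 further: 0% = DMSO wells and 100% = benzethonium chloride 70 µM positive control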). Particulars: K562-ABCB6 porphyrin accumulation, 1 h, at 10 µM, stronger effect = higher value.
Chain of ATP-binding cassette sub-family B member 6 (Homo sapiens) (Q9NP58 whole entry, looked up): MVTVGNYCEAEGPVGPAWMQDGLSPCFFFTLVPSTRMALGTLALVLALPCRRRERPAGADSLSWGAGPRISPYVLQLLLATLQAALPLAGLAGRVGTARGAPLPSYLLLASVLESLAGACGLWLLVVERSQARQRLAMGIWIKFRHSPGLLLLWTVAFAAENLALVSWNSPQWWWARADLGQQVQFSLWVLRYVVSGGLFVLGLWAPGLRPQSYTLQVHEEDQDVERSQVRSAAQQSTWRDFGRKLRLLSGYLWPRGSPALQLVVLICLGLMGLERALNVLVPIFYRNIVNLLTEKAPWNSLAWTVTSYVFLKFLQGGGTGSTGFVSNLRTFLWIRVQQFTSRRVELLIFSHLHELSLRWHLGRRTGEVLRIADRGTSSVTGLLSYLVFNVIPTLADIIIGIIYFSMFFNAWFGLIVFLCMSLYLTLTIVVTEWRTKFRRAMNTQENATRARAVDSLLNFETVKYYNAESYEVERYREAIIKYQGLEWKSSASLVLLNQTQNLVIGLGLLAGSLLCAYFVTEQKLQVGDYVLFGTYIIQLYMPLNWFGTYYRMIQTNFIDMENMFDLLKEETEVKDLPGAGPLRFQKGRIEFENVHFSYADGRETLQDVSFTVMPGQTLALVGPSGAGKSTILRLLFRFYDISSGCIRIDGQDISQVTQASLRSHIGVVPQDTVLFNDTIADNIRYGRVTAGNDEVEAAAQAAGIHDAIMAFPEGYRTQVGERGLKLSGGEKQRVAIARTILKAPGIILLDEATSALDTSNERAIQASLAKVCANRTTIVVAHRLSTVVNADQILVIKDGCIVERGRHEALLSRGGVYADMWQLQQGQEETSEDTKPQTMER
The nature of test [26]: AML differentiation inducers, ER-HoxA9 marrow cells – cell-based, GFP/MAC1 double positive, flow cytometry, validation set, primary screen (AID 588685;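 active means differentiation response of at least 50%, scaled between solvent and reference control, from cells with both markers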;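 further: compound exposure lasts four days before antibody staining and flow analysis; 0% = DMSO wells and 100% = 5 µM fulvestrant positive control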). Particulars: stronger effect = higher value, normalized: vehicle 0, fulvestrant 100.
Where [27] appears, read: measured here: daughter cell gate.
Where [28] appears, read: measured here: mother cell gate.
Where [29] appears, read: measured here: daughter cell gate response.
Where [30] appears, read: measured here: mother cell gate response.

For some of these results: Entries with a potency or affinity are not part of this list. The list shows a part of the results. Activity calls are given as the source filed them.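 How the source made its calls, unless noted: active means fitted half-maximal concentration within the tested dose range, moderate curve steepness, a statistically real signal drop, and little compound fluorescence or tag-binding interference; inactive means the rest.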

Chain of Cell division control protein 42 homolog (Homo sapiens) (P60953 whole entry, looked up): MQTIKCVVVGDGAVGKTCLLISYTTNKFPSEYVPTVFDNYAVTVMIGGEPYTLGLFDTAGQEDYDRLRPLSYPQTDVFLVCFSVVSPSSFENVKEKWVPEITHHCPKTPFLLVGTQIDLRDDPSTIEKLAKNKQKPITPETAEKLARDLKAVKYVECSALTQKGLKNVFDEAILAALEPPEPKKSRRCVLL
Chain of AP-2 complex subunit beta (Homo sapiens) (P63010 whole entry, looked up, the tested form may be a part, one chain of several): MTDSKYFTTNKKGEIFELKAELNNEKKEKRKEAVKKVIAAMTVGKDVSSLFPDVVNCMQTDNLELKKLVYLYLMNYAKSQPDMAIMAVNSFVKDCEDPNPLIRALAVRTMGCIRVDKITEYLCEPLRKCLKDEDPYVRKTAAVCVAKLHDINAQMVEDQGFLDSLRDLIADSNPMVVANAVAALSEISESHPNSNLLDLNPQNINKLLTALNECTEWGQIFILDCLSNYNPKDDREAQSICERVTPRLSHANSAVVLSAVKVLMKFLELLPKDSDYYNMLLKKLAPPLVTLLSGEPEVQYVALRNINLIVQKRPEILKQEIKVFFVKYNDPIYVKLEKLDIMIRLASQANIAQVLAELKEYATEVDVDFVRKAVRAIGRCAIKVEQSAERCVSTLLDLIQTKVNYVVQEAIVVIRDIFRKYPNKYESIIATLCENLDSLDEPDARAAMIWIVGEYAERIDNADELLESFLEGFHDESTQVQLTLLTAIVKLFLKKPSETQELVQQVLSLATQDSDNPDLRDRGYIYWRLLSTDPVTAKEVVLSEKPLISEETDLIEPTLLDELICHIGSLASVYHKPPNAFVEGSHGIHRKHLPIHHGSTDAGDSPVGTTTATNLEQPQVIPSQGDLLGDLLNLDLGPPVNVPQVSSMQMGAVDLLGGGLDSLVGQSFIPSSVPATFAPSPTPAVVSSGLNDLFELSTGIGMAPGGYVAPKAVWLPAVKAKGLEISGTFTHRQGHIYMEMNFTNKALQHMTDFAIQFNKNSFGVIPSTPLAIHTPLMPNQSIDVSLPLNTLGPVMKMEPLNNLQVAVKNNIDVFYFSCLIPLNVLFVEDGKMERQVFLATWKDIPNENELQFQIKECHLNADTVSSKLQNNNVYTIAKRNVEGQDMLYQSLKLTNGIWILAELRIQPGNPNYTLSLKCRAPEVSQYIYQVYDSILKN
Chain of Beta-2 adrenergic receptor (Homo sapiens) (P07550 whole entry, looked up): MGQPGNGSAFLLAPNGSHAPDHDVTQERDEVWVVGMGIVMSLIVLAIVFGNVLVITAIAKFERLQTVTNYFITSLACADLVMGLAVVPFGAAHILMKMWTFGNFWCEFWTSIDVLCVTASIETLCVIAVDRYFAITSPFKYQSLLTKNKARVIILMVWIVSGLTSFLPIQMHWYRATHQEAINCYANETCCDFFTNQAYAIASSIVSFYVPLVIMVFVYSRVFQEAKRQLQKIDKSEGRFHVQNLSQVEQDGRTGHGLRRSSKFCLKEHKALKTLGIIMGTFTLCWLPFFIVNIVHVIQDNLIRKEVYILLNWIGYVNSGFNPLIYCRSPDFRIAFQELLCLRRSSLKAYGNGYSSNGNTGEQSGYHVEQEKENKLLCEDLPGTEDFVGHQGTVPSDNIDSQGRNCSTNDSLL

On to `Cc1ccc(Nc2n[nH]c(C)c2[N+](=O)[O-])c(C)c1`, for which the outcome in [1], in [4] and in test [6] was inactive. Also, the fluorescence, percent of control (lower = inhibition) in [2] amounted to 52.6%. Further, the GTP binding, percent of control in test [3] stood at 65.8%. The GTP binding signal, raw median fluorescence (lower = inhibition) (MCF (arbitrary fluorescence units)) in test [5] stood at 194.

On to `CN(c1ccccc1)c1ccc(/C=c2\s/c(=C(/C#N)C(=O)C(C)(C)C)n(Cc3ccco3)c2=O)cc1`, for which the result in [1], in test [4] and in test [6] was inactive. For the same compound, in test [2], the fluorescence, percent of control (lower = inhibition) was found to be 160%. In test [3], the GTP binding, percent of control turned out to be 157%. The GTP binding signal, raw median fluorescence (lower = inhibition) (MCF (arbitrary fluorescence units)) in test [5] came to 180. In addition, in test [7], the RGS16–Galpha-o binding response turned out to be 551%. Besides, the RGS19–Galpha-o binding response in test [8] was found to be 4650%. Also, the RGS7–Galpha-o binding response in test [9] amounted to 421%. The RGS8–Galpha-o binding response in test [10] turned out to be 134%. Further, the GFP response vs DMSO in test [11] is 118% (inactive); in [11] (setting [27]), 118%; in test [11] (setting [28]), 116%; in test [13], 309% (active). Further, the GFP response relative to DMSO in test [12] is 235% (active); in test [12] (setting [29]) it was 240%; in test [12] (setting [30]), 231%. Also, the GFP response, % of DMSO is 126% (inactive) in test [14], 231% (active) in test [15], 229% in test [15] (setting [27]) and 230% in test [15] (setting [28]). The fluorescence change (kMESF span) in [16] is 19.9 (inactive).

Take `CCN1/C(=C/C=C/C=C/c2sc3ccccc3[n+]2CC)Sc2ccccc21`: the outcome in [1] and in test [6] was inactive. Also, the fluorescence, percent of control (lower = inhibition) in [2] is 1.8%. The compound also registered a GTP binding, percent of control in test [3] of 2%. Besides, the GTP binding, % of control in [4] was 4.4% [at 3.7 µM] (inactive). Moreover, the GTP binding signal, raw median fluorescence (lower = inhibition) (MCF (arbitrary fluorescence units)) in [5] amounted to 1.8. The compound also showed a double positive events in [17] of 81.6%. The vesicle binding response in test [17] was 109% (inactive). Moreover, in test [18], the superoxide response (% of plate) is 89.6% (inactive). In addition, the aptamer binding inhibition in test [19] was 39% (active). Besides, the results for the response in test [20] and in test [22] were -16.6% (inactive) and -3.07% (inactive), respectively. Moreover, the inhibition in test [21] is 75.8% (active); in [25], 10% (inactive). Also, in [23], the binding (% of control) was 121% (inactive). The efflux inhibition (fraction of control) in test [24] is 0.73 (active). In addition, the differentiation response in [26] was 7.37% (inactive).

Turning to `CC(C)(C)C(=O)/C=c1\s/c(=C\c2ccc(-c3ccc([N+](=O)[O-])cc3)o2)c(=O)n1CC(=O)NC(N)=O`, the compound was called inactive in test [1], in test [4] and in test [6]. Also, in [2], the fluorescence, percent of control (lower = inhibition) is 99.6%. Besides, the GTP binding, percent of control in test [3] amounted to 141%. In test [5], this compound showed a GTP binding signal, raw median fluorescence (lower = inhibition) (MCF (arbitrary fluorescence units)) of 256. Also, the GFP response vs DMSO in test [11] is 101% (inactive); in [11] (setting [27]) it was 101%; in [11] (setting [28]), 101%; in [13] it was 112% (inactive). For the same compound, the GFP response relative to DMSO in test [12] was 102% (inactive); in [12] (setting [29]) it was 99.7%; in [12] (setting [30]), 103%. The GFP response, % of DMSO is 101% (inactive) in [14], 99.7% (inactive) in test [15], 100% in [15] (setting [27]) and 98.7% in [15] (setting [28]).

`CCOC(=O)N1CCN(C(=O)CCc2ccc(S(=O)(=O)NCCc3ccccc3)cc2)CC1`: the call in test [1], in [4] and in [6] was inactive. Also, the fluorescence, percent of control (lower = inhibition) in [2] turned out to be 48.3%. This compound also gave a GTP binding, percent of control in test [3] of 57.7%. In test [5], the GTP binding signal, raw median fluorescence (lower = inhibition) (MCF (arbitrary fluorescence units)) is 0. Besides, the GFP response vs DMSO in [11] is 99.3% (inactive); in [11] (setting [27]), 100%; in [11] (setting [28]), 97.8%; in [13], 101% (inactive). Further, the GFP response relative to DMSO in test [12] was 95.3% (inactive); in test [12] (setting [29]), 99%; in test [12] (setting [30]) it was 94.4%. Besides, the GFP response, % of DMSO in test [14] was 108% (inactive); in test [15], 100% (inactive); in [15] (setting [27]) it was 101%; in test [15] (setting [28]), 100%.

`Cc1ccc(Sc2c(C)nn(C(=O)C3CC3)c2C)cc1`: the compound was called inactive in test [1], in test [4] and in [6]. Besides, the fluorescence, percent of control (lower = inhibition) in test [2] came to 28.8%. For the same compound, the GTP binding, percent of control in test [3] amounted to 78.5%. For the same compound, the GTP binding signal, raw median fluorescence (lower = inhibition) (MCF (arbitrary fluorescence units)) in test [5] stood at 236.

(Values after PubChem BioAssay.)
